Test results as given in PubChem BioAssay AID868 (SRMLSC, 2007).
Hit rate of the full screen: of about 190,000 compounds, about 3,500 (1.8%) were called active. The full list was thinned out, with actives kept by preference. Unmarked numbers belong to inactive results.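 Rule for the calls: active = inhibition above a set limit, 3 SD over mean compound inhibition (cut at about 8.4% in these data); inactive = the rest.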

Assay: inhibitors of the yeast RAM network, primary screen, dse1pr::URA3 reporter, 5-FOA selection (AID 868);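 note: 0% = DMSO-only wells with no growth and 100% = 10 µM 1-NA-PP1 full growth; inhibition rescues growth on 5-FOA so higher OD means more RAM inhibition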
Details: S. cerevisiae dse1pr::URA3 reporter, 5-FOA growth OD615, 2 d; at 50 µM; hits give high values; analog-sensitive cbk1-as2 kinase mutant strain

Structure (SMILES) | inhibition
COc1ccccc1N1CCN(C(=O)c2cc3c(-c4ccc(Cl)cc4)nn(C)c3s2)CC1 | 5.62%
CCN(CC)CC1(O)CCN(C(=O)c2ccc(Cl)c(Cl)c2)CC1 | 1.77%
O=c1[nH]c(N2CCN(Cc3ccc4c(c3)OCO4)CC2)nc2c1CCCC2 | 0.84%
CC1CCN(C(=S)c2cccc(O)c2)CC1 | 0.5%
O=C(NC1CC1)c1ccc(-c2ccccc2)cc1 | 1.25%
CCc1ccc2nc3sc(C(=O)Nc4nnc(CC)s4)c(N)c3cc2c1 | 8.98% (active)
COc1ccc(C2CC(=O)n3c(nc4ccccc43)S2)cc1OC (stereo not given) | 3.3%
Cc1cc(C)n2nc(C(=O)N(C)C(c3ccccc3)c3ccccc3)nc2n1 | 2.14%
CN(C)S(=O)(=O)c1ccc(NC(=O)COC(=O)c2n[nH]c3ccccc23)cc1 | 5.03%
Cc1ccc(C(=O)NCCNC(=O)c2ccccc2)cc1 | 0.24%
COC(=O)c1cc2nc(-c3ccccc3)cc(C(F)(F)F)n2n1 | 4.75%
CCCN(CCC)C(=S)Nc1cc(C(=O)OC)ccc1C(=O)OC | -0.65%
COc1ccccc1CNC(=O)CNC(=O)c1cn(-c2ccccc2OC)c(=O)c2ccccc12 | 1.48%
Cc1ccc(-c2noc(CC(c3ccccc3)c3ccccc3)n2)cc1 | 9.59% (active)
Cc1cc(/C=C2/C(=N)N3C(=NC2=O)SN=C3S(C)(=O)=O)c(C)n1-c1ccccc1 | 4.35%
CCc1nnc(NC(=O)c2sc3nc(C)cc(COC)c3c2N)s1 | 1.25%
COc1cccc(OC)c1C(=O)Nc1ccc(N2CCCCC2)cc1 | 0.91%
C=CCn1c(SCC(=O)CC(=O)OCC)nc2cc(C(=O)N3CCC(C(N)=O)CC3)ccc2c1=O | 2.99%
CCOc1cc(/C=N/O)ccc1OCc1ccccc1F | 0.13%
C/C(N)=C(/C#N)C(=O)COC(=O)c1cc(-c2ccccc2)nc2ccc(Br)cc12 | 3.84%
Cc1nccn1CCCNC(=O)CC1C(=O)NCCN1Cc1ccc(Cl)c(F)c1 (stereo not given) | -1.07%
CC1CCN(C2=NC(=O)/C(=C/c3cn[nH]c3-c3ccccc3)S2)CC1 | 9.65% (active)
Cc1cccc(NS(=O)(=O)c2ccc(C)c(C(N)=O)c2)c1 | 0.63%
C=CCn1c(-c2ccc(Cl)cc2)ccc(C#N)c1=O | 10.6% (active)

Structure (SMILES) | inhibition
COC(=O)[C@H](C)[C@H]1C[C@]1(C)[C@H](NC(=O)OCc1ccccc1)c1ccccc1 | 8.31%
CCN(C(=O)COC(=O)/C=C/c1nc2ccccc2s1)C1CCS(=O)(=O)C1 (stereo not given) | 2.32%
O=C(CSc1ccccc1)Nc1ccc(NC(=O)c2ccco2)cc1 | 3.77%
CC(C)OCCCNC(=O)c1ccc(C2SCC(=O)N2Cc2ccco2)cc1 (stereo not given) | 1.08%
COc1ccc(C(=O)Oc2cc(/C=N/NS(=O)(=O)c3ccc(C)cc3)ccc2OC)cc1 | 5.34%
Clc1ccccc1CSc1nnc(-c2ccco2)c(-c2ccco2)n1 | 16% (active)
C=CCn1c(N)c(S(=O)(=O)c2cccs2)c2nc3ccccc3nc21 | 1.69%
CCOc1ncccc1C(=O)OCC(=O)NC1CC1 | -0.99%
O=C(NCc1ccccc1)C1CCCN(c2nc3ccsc3c(=O)s2)C1 (stereo not given) | 3.39%
CCCCS(=O)c1snnc1C (stereo not given) | -0.12%
Cc1ccc(COc2ccc(/C=N/NC(=O)CN3CCCCC3)cc2)cc1 | 0.5%
Cc1noc(NS(=O)(=O)c2ccc(NC(=O)C34CCC(CC3)C4)cc2)c1C | 2.19%
COC(=O)N/N=C/c1ccc(/C=N/NC(=O)OC)cc1 | 1.05%
O=C(NCCCNc1ccc([N+](=O)[O-])cc1Cl)c1ccccc1F | 1.43%
COc1ccc(C2CC(c3cccs3)=NN2C(=O)CSc2nnc(N)s2)cc1OC (stereo not given) | 1.88%
O=C(CC1C(=O)NCCN1Cc1ccc(-c2ccccc2)cc1)NCc1ccncc1 (stereo not given) | -0.27%
CC(=O)Nc1ccc(NC(=O)CSCc2cnn(-c3ccccc3)c2-n2cccc2)cc1 | 0.44%
Cc1c(NC(=S)Nc2ccccc2)c(=O)n(-c2ccccc2)n1C | 2.71%
COc1ccc(C2=CC(c3cccc(OC)c3)n3nnnc3N2)cc1 (stereo not given) | 5.23%
CC(=O)NC1(c2ccc(F)cc2)CCN(C(=O)c2c(F)cccc2F)CC1 | -0.25%
CCOC(=O)/C(N=Nc1cc(C(=O)O)cc(C(=O)O)c1)=C(\O)CCl | 0%
Cc1cccc(N2CCN(C(=O)c3cnn4c(C(F)F)cc(-c5ccccc5)nc34)CC2)c1C | 12.1% (active)
CCOC(=O)c1c(NC(=O)CNC2CCCc3ccccc32)sc(C(N)=O)c1C (stereo not given) | 3.87%
CCOC(=O)/C(C#N)=C/c1ccc(N2CCCCC2)cc1 | 1.57%

Structure (SMILES) | inhibition
COc1cc(C(=O)NNC(=O)c2ccc(S(=O)(=O)N3CCCCC3)cc2)cc(OC)c1OC | 3.63%
O=C(CSc1ccc(-c2ccccc2)nn1)NCC1CCCO1 (stereo not given) | 2.21%
Fc1cccc2ncnc(OCc3ccccc3)c12 | 3.63%
C=CCN(c1ccc(C(=O)Nc2cc(C)cc(C)c2)cc1)S(C)(=O)=O | 1.58%
CC(=O)c1ccc(S(=O)(=O)Nc2ccc(C(=O)NCC(c3ccccc3)N(C)C)cc2)cc1 (stereo not given) | 1.76%
CCCCN(C(=O)c1ccc(OC(F)(F)F)cc1)c1c(N)n(CCC)c(=O)[nH]c1=O | 1.93%
CN(C)S(=O)(=O)c1cccc(NC(=O)COC(=O)C2(c3ccccc3F)CCCC2)c1 | 15.4% (active)
Cn1c(=NC(=O)c2ccc3c(c2)OCCO3)sc2cc(S(C)(=O)=O)ccc21 | 3.99%
CCOc1cc(/C=C2/C(=N)N3OC(C)=CC3=NC2=O)ccc1OC | 4.09%
Cc1cc(C)n(Cc2cnc(N3CCOCC3)s2)n1 | 0.36%
CCOc1ccc(CN(Cc2ccco2)C(c2cccs2)c2nnnn2C(C)(C)C)cc1 (stereo not given) | 15.1% (active)
O=C(c1ccncc1)c1ccc([N+](=O)[O-])cc1 | 0.73%
COc1cccc(C(=O)Nc2ccc(N3CCCC3)cc2)c1 | 1.61%
O=C(Nn1cnc2ccccc2c1=O)c1ccccc1 | 1.22%
Cc1c(N=Nc2ccc(N(C)C)cc2)c(=O)n(-c2ccccc2)n1C | 25.4% (active)
COc1ccc(CCNc2cc(C)nc3c(-c4ccc(Cl)cc4)c(C)nn23)cc1OC | -0.42%
COc1ccc(CCN=C2SCC(=O)N2Cc2ccccc2)cc1OC | 0.24%
CCC1C/C(=C/c2cccs2)C(=O)/C(=C/c2cccs2)C1 (stereo not given) | 14.8% (active)
Cc1ccc(C(=O)c2c(NC(=O)c3ccccc3)sc(C)c2C)cc1 | 12.9% (active)
Cc1ccc(SCC(=O)c2sc(-c3ccccc3)nc2C)cc1 | 2.13%
Cc1ccccc1NS(=O)(=O)CCCCC(Cl)(Cl)Cl | 1.86%
COCCCNC(=S)NNC(=O)C(O)(c1ccccc1)c1ccccc1 | 1.35%
COc1ccc(C2CC(c3cccs3)=NN2c2nc(C)c(C(C)=O)s2)cc1OC (stereo not given) | 9.6% (active)
CC(C)Oc1ccccc1C(=O)NC(CO)C(=O)O (stereo not given) | 1.42%

Structure (SMILES) | inhibition
COc1ccc2c(c1)CCc1c(C(=O)N3CCc4ccccc4C3)noc1-2 | 12.2% (active)
O=C(OCc1ccc(Br)cc1)c1cccc(-c2nnc(-c3ccccc3)o2)c1 | 12% (active)
Cn1cc(/C=C/C(=O)N2CCCC(C(=O)c3ccc(C(F)(F)F)cc3)C2)cn1 (stereo not given) | -1.92%
CCn1c(SCC(=O)N/N=C/C=C/c2ccccc2[N+](=O)[O-])nnc1-c1ccccc1 | 0.99%
CC1=C(C)CC(C(=O)NC(C)CCc2ccccc2)C(C(=O)O)C1 (stereo not given) | 0.85%
O=C(CSc1cccc[n+]1[O-])c1ccc(-c2ccccc2)cc1 | 0.55%
Cc1nn(C)c(C(=O)NNC(=S)NC2CCCCC2)c1Cl | 0.28%
O=C(Nc1ccc(Sc2ccc(Br)cc2)cc1)c1ccco1 | 9.42% (active)
Cc1ccc(N=Cc2c(O)cc(C)oc2=O)c(C)c1 | 0.38%
COc1cccc(C(=O)Nc2cc3c(cc2Br)OCCCO3)c1 | 1.75%
O=C(NCCCN1CCOCC1)c1ccccc1NS(=O)(=O)c1ccc(Br)cc1 | 1.86%
COc1cccc(-c2nn(C)c3sc(C(=O)N4CCN(c5ccccc5)CC4)cc23)c1 | 8.94% (active)
CCOC(=O)CSC1=C(C#N)C(c2sccc2C)CC(=O)N1 (stereo not given) | 0%
Cc1c(Nc2cc(N3CCCC(C)C3)c3nonc3c2[N+](=O)[O-])c(=O)n(-c2ccccc2)n1C (stereo not given) | 8.7% (active)
Cc1nc2c(C(=O)NCc3cccs3)cnn2c(C)c1Cc1ccc(F)cc1 | 1.27%
COC(=O)c1ccccc1Sc1c(/C=N/OCc2ccc(Cl)cc2)c(C(F)(F)F)nn1C | 8.63% (active)
COc1ccc(OCCCn2cccc2/C=C2/C(=N)N3OC(C)=CC3=NC2=O)cc1 | 12.5% (active)
Cc1cc(C)n2nc(SCC(N)=O)nc2n1 | -0.25%
COc1ccc(CCN(C)CCN2C(=O)c3ccccc3C2=O)cc1OC | -0.11%
CC1CCCC(C)N1/N=C/c1ccccc1OC(F)F (stereo not given) | -0.37%
CN(C)c1nnnn1-c1ccc(Cl)cc1 | -0.37%
CCOC(=O)c1sc2nc(C)nc(SCC(N)=O)c2c1C | 1.57%
CCCCCOc1ccc(CSC2=NCCN2)cc1[N+](=O)[O-] | -0.98%
